In PubChem BioAssay (NCATS):
Results filed as inconclusive are left out. Active and inactive are the calls of the source. Calls follow the shape of the dose curve; as a rule, active = well fitted inhibition curve with a large enough effect; inconclusive = small, poorly fitted or top-dose-only effect; inactive = flat fitted curve, though single readings scatter. Where a SMILES comes first, the peptide text is derived from it. Bridges are numbered along the chain shown (N, C = ends). [ ]: non-standard residue; d: D form. The star is where a group is joined. X2 = CC[C@H](C)CCCCC(=O)*; Dab = NCC[C@H](N)C(=O)O

Assays:
[1] = Drug repurposing screens with cells derived from glioblastoma tumor samples (AID 1345199); details: GBM patient neurospheres viability, ATP luminescence, 48 h; also: nearly all actives have a fitted effect of over 40% in size
Procedure, shortened: (§1)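 Primary testing used CD133+ neurospheres from four GBM patients, seven concentrations, 48 h exposure and ATP-based viability; confirmation added three slower-growing patient lines.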

astro = control astrocytes; assay: as above; details: viability, ATP luminescence, 48 h; series mostly up to 45.9 µM
Procedure, shortened: as §1

[2] = at 45.9 µM (top of the series), tumour line B
[3] = at 45.9 µM (top of the series), tumour line D
[4] = at 46 µM (top of the series), tumour line A
[5] = at 46.1 µM (top of the series), tumour line C
% is scaled to controls: 0 for no effect and ±100 for the full control effect.

CN[C@@H]1[C@H](O[C@H]2[C@H](O[C@H]3[C@H](O)[C@@H](O)[C@H](N=C(N)N)[C@@H](O)[C@@H]3N=C(N)N)O[C@@H](C)[C@]2(O)CO)O[C@@H](CO)[C@H](O)[C@H]1O
inactive: activity, negative = cell killing [1, 2] -12.7% | activity, negative = cell killing [1, 3] -12.4% | activity, negative = cell killing [1, 4] -5.62% | activity, negative = cell killing [1, 5] -12.6% | Potency (astro)

CCCCCCCCCCCCCC(=O)OCC(COP(=O)([O-])OCC[N+](C)(C)C)OC(=O)CCCCCCCCCCCCC (stereo not given)
inactive: activity, negative = cell killing [1, 2] -7.07% | activity, negative = cell killing [1, 3] 3.06% | activity, negative = cell killing [1, 4] -21.5% | activity, negative = cell killing [1, 5] -13.4% | Potency (astro)

CC[C@H](C)CCCCC(=O)N[C@@H](CCN)C(=O)N[C@H](C(=O)N[C@@H](CCN)C(=O)N[C@H]1CCNC(=O)[C@@H]([C@H](C)O)NC(=O)[C@H](CCN)NC(=O)[C@H](CCN)NC(=O)[C@H](CC(C)C)NC(=O)[C@@H](CC(C)C)NC(=O)[C@H](CCN)NC1=O)[C@@H](C)O (X2-[Dab]T[Dab][Dab][Dab][dL]L[Dab][Dab][dT]; lactam 4-C)
inactive: activity, negative = cell killing ([1]; at 20 µM (top of the series), tumour line C) 7.06% | activity, negative = cell killing ([1]; at 21.2 µM (top of the series), tumour line B) -0.409% | activity, negative = cell killing ([1]; at 21.2 µM (top of the series), tumour line D) -6.08% | activity, negative = cell killing ([1]; at 21.3 µM (top of the series), tumour line A) -17.3% | Potency (astro)

CCC(=O)OC(OP(=O)(CCCCc1ccccc1)CC(=O)N1C[C@H](C2CCCCC2)C[C@H]1C(=O)O)C(C)C (stereo not given in full)
inactive: activity, negative = cell killing [1, 2] -7.98% | activity, negative = cell killing [1, 3] -19.4% | activity, negative = cell killing [1, 4] -12.6% | activity, negative = cell killing [1, 5] -19% | Potency (astro)

OCC1(CO)COC(C(Cl)(Cl)Cl)OC1
inactive: activity, negative = cell killing [1, 2] -8.7% | activity, negative = cell killing [1, 3] -7.18% | activity, negative = cell killing [1, 4] -26.1% | activity, negative = cell killing [1, 5] -4.39% | Potency (astro)
